Screens deposited in PubChem by National Center for Advancing Translational Sciences (NCATS).
The list is not random: actives were taken first. Their share in the collection is about 21%.
NS1 function inh: influenza NS1 inhibition; Potency, µM (series often up to 46.1 µM); AID 2326; hit rate 0.4% among 270,000; calls by dose curve; note: actives are rising curves; nearly all actives have a fitted effect of over 50% in size
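OD600 was taken as the measure of yeast growth restored by compound in an NS1-expressing S. cerevisiae strain. Cells had been washed out of glucose medium and diluted 1:100 into galactose -URA medium, pH 6.0.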
Shiga toxin inh: inhibitors of Shiga toxin in Vero cells; Vero cells, Shiga toxin protein synthesis inhibition reporter; inhibition, % at 38.7 µM; hit rate 9.2% among 290,000; AID 2315; in the data active = inhibition mostly above about 28%, no sharp cut-off; inactive = mostly below about 43%
Pf growth 48h: inhibits P. falciparum growth in the first generation, 48 h. P. falciparum luciferase growth in erythrocytes, 48 h. Potency, µM (series often up to 28.7 µM), actives largely listed as inhibitors. hit rate 5.9% among 310,000. AID 504832
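Cell-based growth assay: transgenic P. falciparum expressing firefly luciferase, cultured in red cells within RPMI 1640 containing 0.5% w/v Albumax, 24 mM bicarbonate and gentamycin. A drop in luciferase activity indicates inhibition.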
CHX counter: counter-screen hit for Shiga toxin inhibitors, cycloheximide; cell reporter, cycloheximide protein synthesis inhibition counterscreen; max response, %; hit rate 12% among 300,000; AID 2314; in the data active = max response mostly above about 13%, no sharp cut-off; inactive = mostly below about 14%; note: read at 38.3 µM for the half of the compounds with a filed dose
Pf growth 96h: P. falciparum growth inhibition at 96 hour, primary screen for plastid delayed-death inhibitors; P. falciparum luciferase reporter growth, 96 h; Potency, µM (top dose mostly 28.7 µM), usual class: inhibitors; hit rate 6.9% among 320,000; AID 504834
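Readout is luminescence from an integrated firefly luciferase in P. falciparum. Red cells, 2% hematocrit and 0.05% parasitemia final, were cultured with compound through two parasite generations (96 hours) at 37 C, 5% CO2.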
Hits are given with their value; . = inactive; ? = inconclusive; / = not tested or not shown; [ ] = dose if it differs, or a comment. Unless noted, calls come from the whole dose curve; as a rule, active = well fitted inhibition curve with a large enough effect; inconclusive = small, poorly fitted or top-dose-only effect, or another doubt; inactive = no such curve, though single readings can be large or run the other way.

SMILES	NS1 function inh	Shiga toxin inh	Pf growth 48h	CHX counter	Pf growth 96h
O=C(NNC(=O)C1CCN(S(=O)(=O)c2ccc(Cl)cc2)CC1)c1ccccc1O	/	/	.	/	.
COc1cccc(NC(=O)Cc2nnc(SCC(=O)NC3CCCCC3)n2C)c1	.	.	.	.	.
O=C1NC(=O)c2cc(NC(=O)C3CCCO3)ccc21 (configuration not stated)	.	.	/	.	?
CCOC(=O)C[N+]1(C)CCN(C(C)=O)CC1	/	.	.	.	?
COc1ccc(C(=O)COC(=O)Cc2n[nH]c(=O)c3ccccc23)c(OC)c1	/	/	.	/	.
CCCCc1ccc(NC(=O)CSc2nnc(CNC(=O)c3ccco3)o2)cc1	.	.	.	.	?
O=C(/C=C/c1ccccc1[N+](=O)[O-])OCC(=O)c1ccccc1	.	79.3	.	36.6	.
O=C(c1ccco1)N1CCN(C(=O)c2cnn(-c3cccc(F)c3)c2C2CCNCC2)CC1	.	.	.	.	?
Cc1ccc2cc(/C=C/C(=O)c3ccco3)c(Cl)nc2c1	.	117	?	83	.
O=C(/C=C/c1ccc(Cl)cc1Cl)c1ccc[nH]1	.	75	.	34	.
CCn1c(COc2cccc(OC)c2)nnc1SCC(=O)NC1CCCC1	.	.	.	36	?
CN1CCN(c2sc(S(C)(=O)=O)nc2S(=O)(=O)c2ccc(Cl)cc2)CC1	.	.	?	.	11.7µM
COc1ccc(NC(=O)c2ccccc2C)cc1	.	/	.	34	.
Oc1ccc(N=Nc2ccc(Br)cc2)c(O)c1	.	84.3	?	48.0	1.85µM
CS(=O)(=O)c1ccc(C(=O)Nc2cccc(-c3nc4ccccc4[nH]3)c2)cc1	.	.	?	.	?
CCCCn1c(-c2ccc([N+](=O)[O-])cc2)n[nH]c1=S	.	.	.	.	?
COc1cccc(CN2CC(C(=O)NCCCc3ccc(C)cc3)CCC2=O)c1 (configuration not stated)	.	.	.	19	.
CC(=O)OCC(=O)Nc1ccc(N=Nc2ccccc2)cc1	.	.	.	38	.
O=C(COC(=O)Cc1n[nH]c(=O)c2ccccc12)Nc1cccc(C(F)(F)F)c1	.	.	.	.	.
CC1(C)CC(=O)C=C(NC2CCCCCCC2)C1	.	.	?	.	3.7µM
Cc1ccc(S(=O)(=O)c2nc(S(C)(=O)=O)sc2N2CCC3(CC2)OCCO3)cc1	.	.	?	.	?
O=C(Nc1cccnc1)c1cc(-c2ccco2)on1	.	.	.	.	.
c1ccc(CNc2c3ccccc3nc3ccccc23)cc1	.	.	2.94µM	.	?
Cc1ccc(-n2c(C)cc(/C=N/NC(=O)CC3(C)OCCO3)c2C)cc1	.	.	13µM	.	?
Cc1c(C(=O)Nc2cc(S(=O)(=O)N3CCOCC3)ccc2N2CCOCC2)oc2ccccc12	/	.	10.4µM	.	?
SMILES	NS1 function inh	Shiga toxin inh	Pf growth 48h	CHX counter	Pf growth 96h
O=C(O)CCC(=O)NNC(=O)COc1ccc2ccccc2c1Br	.	.	.	.	.
O=C(NC1CCCCCC1)c1ccco1	.	.	.	12	?
CCOc1ccc(C2C=C(c3ccc(F)cc3)Nc3ncnn32)cc1 (configuration not stated)	.	.	12µM	.	/
Cc1ccc(CSc2nc3c(c(N(C)C)n2)CCCC3)cc1	.	.	13µM	.	?
S=C(Nc1ccc(Cl)cc1)c1nc2ccccc2[nH]1	.	66	.	59	?
COC(=O)CCCCC(=O)OC	/	/	.	/	.
COc1ccc(NC(=O)c2ccco2)c(NC(=O)c2ccc([N+](=O)[O-])cc2)c1	.	.	.	.	.
Cc1ccc(C(=O)NNC(=O)c2cccc(S(=O)(=O)N3CCN(c4ccccc4)CC3)c2)cc1	?	.	.	.	.
